{"source": "PubChem BioAssay", "note": "Active and inactive are the calls of the source. How the calls were made is not given here."}
{"tested_on": "Aerobactin synthetase IucA (Klebsiella pneumoniae hvKP1)", "experiment": "IucA enzyme inhibition, primary screen, biochemical, Spectrum library (AID 1346200);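 further: 100% = wells without compound and 0% = wells lacking enzyme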", "settings": "malachite green pyrophosphate, A620, at 8 µM, stronger effect = lower value"}
{"smiles": "O=C1NCC2(CCN(CCc3ccccc3)CC2)O1", "activity remaining": "111% (inactive)"}
{"smiles": "CC(C)(C)NCC(O)c1ccc(O)c(CO)c1", "note": "(centres undefined)", "activity remaining": "110% (inactive)"}
{"smiles": "CCCn1c(=O)c2[nH]c(C3CCCC3)nc2n(CCC)c1=O", "activity remaining": "82.2% (inactive)"}
{"smiles": "O=C(O)/C=C/c1ccc(O)c(O)c1", "activity remaining": "101% (inactive)"}
{"smiles": "CCCCC[C@H](CC(=O)NO)C(=O)N[C@H](C(=O)N1CCC[C@H]1CO)C(C)C", "activity remaining": "109% (inactive)"}
{"smiles": "O=C(c1ccccc1)c1ccc2n1CCC2C(=O)O", "note": "(centres undefined)", "activity remaining": "128% (inactive)"}
{"smiles": "O=C(O)C1=CC(=C(c2ccc(O)c(C(=O)O)c2)c2ccc(O)c(C(=O)O)c2)C=CC1=O", "activity remaining": "101% (inactive)"}
{"smiles": "O=c1c(O)c(-c2ccc(O)c(O)c2)oc2cc(O)cc(O)c12", "activity remaining": "99.3% (inactive)"}
{"smiles": "Nc1nc(N)c2nc(-c3ccccc3)c(N)nc2n1", "activity remaining": "114% (inactive)"}
{"smiles": "CCN(CC)CC(=O)Nc1c(C)cccc1C", "activity remaining": "101% (inactive)"}
{"smiles": "CCCC(C(=O)OCCN(CC)CC)(c1ccccc1)c1ccccc1", "activity remaining": "105% (inactive)"}
{"smiles": "CN(C)c1nc(N(C)C)nc(N(C)C)n1", "activity remaining": "118% (inactive)"}
{"smiles": "Cc1ccc(S(=O)(=O)NC(=O)NN2CCCCCC2)cc1", "activity remaining": "117% (inactive)"}
{"smiles": "OCCN1CCN(CCCN2c3ccccc3Sc3ccc(Cl)cc32)CC1", "activity remaining": "121% (inactive)"}
{"smiles": "CC(=O)Nc1nnc(S(N)(=O)=O)s1", "activity remaining": "103% (inactive)"}
{"smiles": "CN=C(N)NCCC[C@H](N)C(=O)O", "activity remaining": "116% (inactive)"}
{"smiles": "CN(C)CCOC(=O)COc1ccc(Cl)cc1", "activity remaining": "124% (inactive)"}
{"smiles": "CN=C(NC#N)NCCSCc1nc[nH]c1C", "activity remaining": "98.9% (inactive)"}
{"smiles": "C=CCc1ccccc1OCC(O)CNC(C)C", "note": "(centres undefined)", "activity remaining": "110% (inactive)"}
